Here are results for 20 molecules from PubChem BioAssay (NCATS).

Where “and” joins values, the source holds several entries; their conditions need not be identical. Identical values can stand only once. A number with no mark means an inactive call. Records with an inconclusive call do not appear. Calls of active or inactive are those of the source. Calls follow the shape of the dose curve; as a rule, active = well fitted curve in the direction sought with a large enough effect; inconclusive = small, poorly fitted or top-dose-only effect, or another doubt; inactive = no such curve, though single readings can be large; an effect the other way counts as inactive or inconclusive.

A short description of assay [1]: Primary qHTS for inhibitors of nuclear receptor binding SET domain protein 2 (NSD2) in an RCH-ACV wild type WT cells (2C) (AID 1645877). Also: nearly all actives have a fitted effect of over 70% in size. Also: potency is read from the fitted curve at half-maximal effect. As to activity change, negative = cell killing: % is scaled to controls: 0 for no effect and ±100 for the full control effect. Background: In qHTS, concentration-response curves come from the screen itself.
In assay [2] the target is Glutathione peroxidase 1 (Homo sapiens) (UniProt P07203). The assay can be described thus: Primary qHTS Assay for Inhibitors of Recombinant Selenoprotein Glutathione Peroxidase 1 (GPX1) (AID 1845191). Also: nearly all actives have a fitted effect of over 65% in size. As to activity, negative = inhibition: % is scaled to controls: 0 for no effect and ±100 for the full control effect. In a few lines:
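GR-coupled assay: compounds preincubated 30 min at room temperature with GPX1, then reaction started with CHP; final 10 nM GPX1, 1 mM GSH, 0.5 mM CHP, 0.5 mM NADPH, 100 nM GR, 0.01% BSA, pH 7.5 Tris buffer. NADPH fluorescence (340/450 nm) read at 0 and 15 min.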

In assay [3] the target is Phospholipid hydroperoxide glutathione peroxidase GPX4 (Homo sapiens) (UniProt P36969). The assay is described as follows: Primary qHTS Assay for Inhibitors of Recombinant Selenoprotein Glutathione Peroxidase 4 (GPX4) (AID 1845192). Also: nearly all actives have a fitted effect of over 65% in size. As to activity change, negative = inhibition: series mostly up to about 50 µM; % is scaled to controls: 0 for no effect and ±100 for the full control effect. In outline:
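GR-coupled assay: recombinant GPX4 preincubated 30 min with compound at room temperature; final 200 nM GPX4, 1 mM GSH, 0.5 mM cumene hydroperoxide, 0.5 mM NADPH, 100 nM GR, 0.01% BSA, pH 7.5 Tris. NADPH fluorescence (340/450 nm) read at 0 and 15 min.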

The target of assay [4] is Luciferin 4-monooxygenase (Photinus pyralis) (UniProt P08659). The assay can be described thus: Primary firefly luciferase (FLuc) qHTS assay for identification of artifact compounds. (AID 1845220). Also: nearly all actives have a fitted effect of over 60% in size.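 As to activity change, negative = inhibition: series mostly up to about 54 µM; plate controls were DMSO vehicle for no effect and no enzyme for full effect.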 In outline:
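Titrated compounds were incubated 15 min at RT, protected from light, with luciferin and ATP at 10 uM; reaction started with 10 nM FLuc, luminescence imaged at 5 min, and concentration-response fitted by Hill equation.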

Assay [5] is described as follows: Primary fluorescence-based thiol-reactive (MSTI) qHTS assay for identification of artifact compounds. (AID 1845221). Also: nearly all actives have a fitted effect of over 65% in size. Also: potency is read from the fitted curve at half-maximal effect.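 As to activity change, negative = thiol reactive: series mostly up to about 54 µM; thiol-reactive compounds lower the probe fluorescence signal.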 In a few lines: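 Reactivity toward the thiol probe MSTI (4 uM) is scored by fluorescence at Ex/Em 525/598 nm after 1 h at room temperature. Acetyl-MSTI and MSTI define the activity scale.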
For assay [6], the system named is Nanoluciferase (engineered Oplophorus gracilirostris luciferase). The assay is described as follows: Primary Nanoluciferase (NLuc) qHTS assay for identification of artifact compounds. (AID 1845222).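 Also: NLuc secreted into diluted conditioned medium of S16 cells; series mostly up to about 54 µM; 0% = DMSO and -100% = no enzyme.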 In a few lines:
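qHTS format, against NLuc in S16 cell-conditioned medium. Nano-Glo substrate 1:100 was added after 15 min at room temperature. Luminescence was taken after a further 5 min.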

A short description of assay [7]: Primary redox qHTS assay for identification of artifact compounds. (AID 1845223).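 Also: 0% = DMSO and 100% = reference compound.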 In outline: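 Amplex Red (25 uM) and HRP (250 mU/mL) in HBSS, with compounds for 15 min, then 250 uM DTT for 30 min, room temperature, dark. Fluorescence 525/598 nm read; normalized to DMSO and 10 uM DA3003; Hill fit.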

Chain of Glutathione peroxidase 1 (Homo sapiens) (P07203 whole entry, looked up): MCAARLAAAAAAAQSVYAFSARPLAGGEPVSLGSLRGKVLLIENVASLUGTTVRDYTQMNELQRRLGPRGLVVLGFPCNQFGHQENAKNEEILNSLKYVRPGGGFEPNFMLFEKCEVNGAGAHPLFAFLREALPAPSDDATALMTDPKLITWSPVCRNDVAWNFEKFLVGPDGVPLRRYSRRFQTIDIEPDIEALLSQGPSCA
Chain of Phospholipid hydroperoxide glutathione peroxidase GPX4 (Homo sapiens) (P36969 whole entry, looked up): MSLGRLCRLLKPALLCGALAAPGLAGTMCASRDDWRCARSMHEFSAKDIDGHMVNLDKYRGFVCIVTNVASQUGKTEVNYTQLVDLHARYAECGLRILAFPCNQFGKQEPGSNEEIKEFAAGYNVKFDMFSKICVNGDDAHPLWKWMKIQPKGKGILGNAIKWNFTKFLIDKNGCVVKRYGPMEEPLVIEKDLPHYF

Take `C[C@@H]1O[C@@H](O[C@H]2[C@H](O[C@H]3[C@H](O)[C@@H](C(=O)O)O[C@@H](O[C@H]4CC[C@@]5(C)C(CC[C@]6(C)C5CC[C@]57OC[C@@]8(CCC(C)(C)CC85)[C@H](O)C[C@]76C)C4(C)C)[C@@H]3O[C@@H]3O[C@H](CO)[C@@H](O[C@@H]4OC[C@@H](O)[C@H](O)[C@H]4O)[C@H](O)[C@H]3O)O[C@H](CO)[C@H](O)[C@@H]2O)[C@H](O)[C@H](O)[C@H]1O` (some centres undefined): the activity change, negative = cell killing in assay [1] is -1.94% [at 9.23 µM]. For the same molecule, the outcome was “inactive [at 9.52 µM]” in assay [2] and “inactive [at 9.73 µM]” in assay [3]. In addition, the activity change, negative = inhibition in assay [4] is 0.267% [at 11.6 µM]. The activity change, negative = thiol reactive in assay [5] is 330% [at 11.5 µM]. In assay [6], the activity, negative = inhibition was 0% [at 11.6 µM].
`CC1=C(CO)C(=O)O[C@@H]([C@@H](C)[C@H]2CC[C@H]3[C@@H]4C[C@H]5O[C@]56[C@@H](O)C=CC(=O)[C@]6(C)[C@H]4CC[C@]23C)C1`: the Potency in assay [1] is 709 nM (active) and 263 nM (active). For the same molecule, the Potency result in assay [2], in assay [3], in assay [4], in assay [5], in assay [6] and in assay [7] was “inactive” in each case.
In the case of `COc1ncc(Nc2ncc([C@H](C)N3CCN(S(C)(=O)=O)CC3)cc2-c2nc(C)nc(N)n2)cc1F`, the Potency in assay [1] was 57.8 nM (active) and 8.3 nM (active). Besides, the Potency entry in assay [2], in assay [3], in assay [4], in assay [5], in assay [6] and in assay [7] was “inactive” throughout.
In the case of `CC1(C)CC[C@]2(C(=O)O)CC[C@]3(C)C(=CCC4[C@@]5(C)CC[C@H](O[C@@H]6O[C@H](C(=O)O)[C@@H](O[C@@H]7OC[C@@H](O)[C@H](O)[C@H]7O)[C@H](O)[C@H]6O)C(C)(C)C5CC[C@]43C)C2C1O` (some centres undefined), the Potency result in assay [1], in assay [2], in assay [3], in assay [4], in assay [5] and in assay [6] was “inactive” throughout. The Potency result in assay [7] is “inactive”.
With `CC(=O)O[C@H]1[C@H](O[C@H]2[C@@H]3C=CO[C@@H](O[C@@H]4O[C@H](CO)[C@@H](O)[C@H](O)[C@H]4O)[C@@H]3[C@@]3(CO)O[C@@H]23)O[C@@H](C)[C@H](OC(=O)/C=C/c2ccccc2)[C@H]1OC(=O)/C=C/c1ccccc1`, the outcome in assay [1] was “inactive [at 9.23 µM]”; in assay [4], “inactive [at 11.6 µM]”. The Potency entry in assay [2] and in assay [3] was “inactive” throughout. For the same molecule, the activity change, negative = thiol reactive in assay [5] is 2.44% [at 11.5 µM]. Further, the activity, negative = inhibition in assay [6] was 2.49% [at 11.6 µM]. In assay [7], the redox activity (% of DA3003) was 5.63% [at 11.5 µM].
On to `NC1CCC(Nc2cc(-c3cccc(NCc4cccc(F)c4)n3)c(Cl)cn2)CC1` (centres undefined), for which the Potency in assay [1] was 0.0728 µM (active). The Potency entry in assay [2], in assay [3], in assay [4], in assay [5], in assay [6] and in assay [7] was “inactive” throughout.
`CC/C=C/CC1=C(CCCCC(CCC(=O)O)OC(C)=O)CCC1=O` (centres undefined): in assay [1], the Potency was 12.7 µM (active). Further, the Potency result in assay [2], in assay [3], in assay [4], in assay [5], in assay [6] and in assay [7] was “inactive” each time.
In the case of `C=CC[C@]12C[C@@H](OC)C(=O)C(OC)=C1O[C@@H](c1cc(OC)c3c(c1)OCO3)[C@@H]2C`, the Potency entry in assay [1], in assay [2], in assay [3], in assay [4], in assay [5] and in assay [6] was “inactive” in each case. In assay [7], the Potency entry is “inactive”.
Turning to `N#C[C@@H]1C[C@H](F)CN1C(=O)CNC1[C@H]2CN(C(=O)c3ccc(F)cc3)C[C@@H]12` (some centres undefined), the Potency result in assay [1], in assay [2], in assay [3], in assay [4], in assay [5] and in assay [6] was “inactive” each time. Also, the Potency entry in assay [7] is “inactive”.
In the case of `COc1ccccc1NC(=O)OCC1CCN(C(=O)OC(C)(C)C)CC1`, the Potency entry in assay [1], in assay [2], in assay [3], in assay [4], in assay [5] and in assay [6] was “inactive” in each case. For the same molecule, the Potency entry in assay [7] was “inactive”.
Consider `C=C1CCC2C(C)(C(=O)OC)CCCC2(C)C1CCC(C)CC(=O)O` (centres undefined), for which the Potency result in assay [1], in assay [2], in assay [3], in assay [4], in assay [5] and in assay [6] was “inactive” each time. Moreover, the Potency entry in assay [7] is “inactive”.
With `C=C1C[C@]23C[C@H]1[C@@H](O)C[C@H]2[C@@]12C=C[C@H](O)[C@@](C)(C(=O)O1)[C@H]2[C@@H]3C(=O)O`, the Potency result in assay [1], in assay [2], in assay [3], in assay [4], in assay [5] and in assay [6] was “inactive” throughout. Further, the Potency result in assay [7] is “inactive”.
Take `C/C1=C\[C@H]2OC(=O)[C@@H](C)[C@@H]2CC/C(C(=O)O)=C/CC1`: the Potency result in assay [1], in assay [2], in assay [3], in assay [4], in assay [6] and in assay [7] was “inactive” each time. Also, the Potency in assay [5] is 11.9 µM (active).
Turning to `CC1=CCC2C(C)(C)CCC[C@]2(C)[C@@]12CC[C@](C)(CC(=O)O)O2` (some centres undefined), the Potency result in assay [1], in assay [2], in assay [3], in assay [4], in assay [5] and in assay [6] was “inactive” each time. Moreover, in assay [7], the Potency entry was “inactive”.
Consider `CC(=O)O[C@@H]1c2c(C)coc2C(=O)[C@@]23O[C@@H]2CC[C@H](C)[C@@]13C`, for which the Potency result in assay [1], in assay [2], in assay [3], in assay [4], in assay [5] and in assay [6] was “inactive” in each case. Also, the Potency entry in assay [7] was “inactive”.
In the case of `CCC(CC)C(=O)Nc1sc2c(c1C#N)CCC(C(C)(C)CC)C2` (centres undefined), the Potency entry in assay [1], in assay [2], in assay [3], in assay [4], in assay [5] and in assay [6] was “inactive” in each case. Moreover, in assay [7], the Potency entry is “inactive”.
Consider `C=C1C(=O)O[C@H](CCC)[C@H]1C(=O)O`, for which the Potency result in assay [1], in assay [2], in assay [3], in assay [4], in assay [5] and in assay [6] was “inactive” each time. For the same molecule, the Potency entry in assay [7] is “inactive”.
For `Cc1[nH]c2ccccc2c1C1=C(NCCc2ccc(F)cc2)C(=O)N(C)C1=O`, the figures for the Potency in assay [1] and in assay [5] were 8.17 µM (active) and 1.5 µM (active), respectively. In addition, the Potency result in assay [2], in assay [3], in assay [4], in assay [6] and in assay [7] was “inactive” each time.
As for `CC(=O)OC1CC2(C)C3=CCC4(C)C5C(O)C(O)C(C(C)C)C5(C)CCC4(C)C3CCC2C(C)(C)C1OC1OC(CO)C(O)C(O)C1O` (centres undefined), the Potency result in assay [1], in assay [2], in assay [3], in assay [4], in assay [5] and in assay [6] was “inactive” each time. Besides, the Potency entry in assay [7] is “inactive”.
Turning to `Cc1cc(C(=O)N2CCCCc3ccccc32)ccc1CNC(=O)N1CCC[C@H]1C(=O)N(C)C`, the Potency entry in assay [1], in assay [2], in assay [3], in assay [4], in assay [5] and in assay [6] was “inactive” each time. Further, in assay [7], the Potency result was “inactive”.
